High-throughput results from PubChem.
In the library only some 2.3% were active in any assay of this set; here they are far more common.
HSP90 inh: inhibitors of HSP90 luciferase refolding in rabbit reticulocyte lysate | luciferase refolding luminescence, 3 h | inhibition, % at 5.6 µM | actives 0.91% (n = 290,000) | AID 1789;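 active means inhibition above the screen-wide mean plus 3 SD, computed separately per campaign, cut at about 16% in these data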;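 further: inhibitors lower the luminescence because luciferase stays unfolded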
SENP8 block-1: SENP8 protease inhibition; actives 1.2% (n = 330,000); Q96LD8; purified SENP8, Z-RLRGG-aminoluciferin cleavage, luminescence; inhibition, % at 10 µM; AID 2540; in the data active means inhibition above about 50%
SENP8 block-2: SENP8 (human) protease inhibition; recombinant SENP8, Nedd8 substrate fluorescence; AID 602440; actives 0.64% (n = 360,000); Q96LD8; inhibition, % at 20 µM; in the data active means inhibition mostly above about 40%, no sharp cut-off; inactive means mostly below about 27%
SENP6 block: SENP6 protease inhibition; Q9GZR1; Recombinant SENP6 catalytic domain, aminoluciferin luminescence; inhibition, % at 10 µM; actives 1.8% (n = 330,000); AID 2599;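 active means inhibition above about 50% at the single tested dose, limit read from the data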
SENP7 inh: blocks the human protease SENP7; actives 1.5% (n = 330,000); inhibition, % at 5 µM; AID 434973; recombinant SENP7, Z-RLRGG-aminoluciferin luminescence, 40 min;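 active means inhibition above about 50% at the single test dose, limit read from the data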
Target sequence (Q9BQF6 706-1050 limits assumed): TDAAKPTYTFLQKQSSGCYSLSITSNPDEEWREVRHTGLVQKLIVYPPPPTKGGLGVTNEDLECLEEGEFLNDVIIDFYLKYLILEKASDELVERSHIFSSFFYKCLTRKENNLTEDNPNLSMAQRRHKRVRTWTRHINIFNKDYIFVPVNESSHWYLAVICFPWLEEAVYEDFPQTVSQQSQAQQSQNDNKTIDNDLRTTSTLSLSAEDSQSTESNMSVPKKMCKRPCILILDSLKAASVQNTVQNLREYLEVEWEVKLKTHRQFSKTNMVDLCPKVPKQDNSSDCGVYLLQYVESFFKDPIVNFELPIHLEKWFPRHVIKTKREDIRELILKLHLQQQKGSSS
LGR2 inh: Drosophila LGR2 receptor signaling inhibition; actives 0.35% (n = 380,000); inhibition, % at 9.99 µM; HEK293 LGR2, CRE-luciferase, bursicon-stimulated, 4 h;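 active means drop in luminescence signal, shown as inhibition above about 50% in the replicate tests, limit read from the data, passing the limit was not always enough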;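 further: agonist challenge used bursicon conditioned medium at about half maximal strength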
SENP8 confirm: human SENP8 inhibition, confirmed | inhibition, % at 12.5 µM | actives 40% (n = 6,200) | Recombinant SENP8, Z-RLRGG-aminoluciferin luminescence, 60 min | shares compounds with SENP7 inh;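 active means mean inhibition across replicates above about 50%, limit read from the data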
SENP6 conf: confirmation of human SENP6 protease inhibitors | recombinant SENP6, Z-RLRGG-aminoluciferin luminescence | shares compounds with SENP7 inh | inhibition, % at 12.5 µM | actives 58% (n = 6,200)
SENP7 conf: human SENP7 inhibition, confirmed; inhibition, % at 12.5 µM; actives 69% (n = 6,200); AID 488917; recombinant SENP7, Z-RLRGG-aminoluciferin luminescence, 40 min; shares compounds with SENP7 inh
Casp3 SENP sel: selectivity test for SENP inhibitors: human caspase-3 inhibition; shares compounds with SENP7 inh; purified caspase-3, Z-DEVD-aminoluciferin luminescence, 60 min; inhibition, % at 12.5 µM; actives 60% (n = 6,200);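 active means mean inhibition above about 50%, limit read from the data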
Target sequence (P42574 28-227 limits assumed): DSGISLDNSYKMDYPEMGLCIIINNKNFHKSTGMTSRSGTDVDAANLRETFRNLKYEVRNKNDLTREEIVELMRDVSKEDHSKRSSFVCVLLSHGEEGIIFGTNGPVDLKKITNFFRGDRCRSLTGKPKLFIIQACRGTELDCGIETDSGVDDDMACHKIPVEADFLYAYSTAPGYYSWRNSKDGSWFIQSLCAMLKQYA
Luc interf: luminescence interference (SENP counter-screen); shares compounds with SENP7 inh; Pre-incubated SENP8/Z-RLRGG-aminoluciferin, luciferase luminescence interference; inhibition, % at 12.5 µM; actives 39% (n = 6,200); AID 488919;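 active means mean inhibition above about 50% when retested at one dose, limit read from the data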
Large screens that a line does not name were inactive (follow-up assays come after a bar, where shown).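 How the source made its calls, unless noted: active means mean inhibition above about 50% in the one-dose retest (limit read from the data); inactive means the rest.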

C[C@@H]1CN([C@@H](C)CO)C(=O)c2cc(NC(=O)c3ccncc3)ccc2O[C@H]1CN(C)CC1CCCCC1	none (no result: HSP90 inh, SENP8 block-1, SENP8 block-2, SENP6 block, SENP7 inh)
Fc1ccc(OCc2nc3ccccc3s2)cc1	SENP8 block-1 90, SENP6 block 97, SENP7 inh 94 | SENP8 confirm 82 | SENP6 conf 92 | SENP7 conf 102 | Casp3 SENP sel 90 | Luc interf 79
N/C(=N\OC(=O)c1ccccc1Cl)c1cccc([N+](=O)[O-])c1	SENP8 block-1 66.6, SENP6 block 74.7, SENP7 inh 89.5 | SENP8 confirm 59.3 | SENP6 conf 60.2 | SENP7 conf 91.1 | Casp3 SENP sel 59.4 | Luc interf 81.0
CCN(CC)c1ccc(NC(=O)Nc2ccccc2)cc1	SENP8 block-1 64, SENP6 block 83, SENP7 inh 65 | SENP8 confirm inactive | SENP6 conf 71 | SENP7 conf 88 | Casp3 SENP sel 76 | Luc interf 52
CSc1nc2nc(-c3ccccc3)cc(=O)n2[nH]1	SENP6 block 53 (no result: LGR2 inh) | SENP8 confirm inactive | SENP6 conf inactive | SENP7 conf 64 | Casp3 SENP sel 75 | Luc interf 50
O=C(Nc1c(-c2ccccc2)[nH][nH]c1=O)c1ccc2ccccc2c1	none (no result: HSP90 inh, SENP8 block-1, SENP6 block, SENP7 inh)
CCOc1ccc(/C=C2\CCC(C3CCCC3)C2=O)cc1 (stereo not drawn)	SENP7 inh 71 | SENP8 confirm inactive | SENP6 conf inactive | SENP7 conf inactive | Casp3 SENP sel inactive | Luc interf inactive
Cc1noc(C)c1NC(=O)N(C)C[C@H]1OCCCC[C@@H](C)Oc2ccc(NC(=O)c3ccncc3)cc2C(=O)N([C@@H](C)CO)C[C@H]1C	none (no result: HSP90 inh, SENP8 block-1, SENP8 block-2, SENP6 block, SENP7 inh)
O=C(O)c1ccc(NCCC2=CCCCC2)c([N+](=O)[O-])c1	SENP8 block-1 82, SENP6 block 86 | SENP8 confirm inactive | SENP6 conf 87 | SENP7 conf 97 | Casp3 SENP sel 88 | Luc interf 78
COc1ccccc1-c1nc(-c2ccc(Br)cc2)no1	SENP8 block-1 70.0, SENP6 block 71.4 (no result: LGR2 inh) | SENP8 confirm inactive | SENP6 conf inactive | SENP7 conf inactive | Casp3 SENP sel inactive | Luc interf inactive
COc1ccc2c3c([nH]c2c1)[C@H](CO)N(C(=O)Cc1ccccc1)CC31CN(C)C1	none (no result: HSP90 inh, SENP8 block-1, SENP8 block-2, SENP6 block, SENP7 inh)
COc1ccc(NC(=O)Nc2cc(C)ccc2F)cc1	SENP8 block-1 88, SENP6 block 92 | SENP8 confirm inactive | SENP6 conf 92 | SENP7 conf 101 | Casp3 SENP sel 91 | Luc interf 59
O=c1[nH]c(Nc2ccc(F)cc2)cc2ccccc12	HSP90 inh 16, SENP8 block-1 85, SENP6 block 85, SENP7 inh 92 | SENP8 confirm 52 | SENP6 conf 76 | SENP7 conf inactive | Casp3 SENP sel inactive | Luc interf inactive
C/C=C/c1ccc([C@H]2[C@H]3CN(C(=O)Nc4ccc(OC)cc4)CC(=O)N3[C@H]2CO)cc1	none (no result: HSP90 inh, SENP8 block-1, SENP8 block-2, SENP6 block, SENP7 inh)
C(#CC1CCCCC1)c1ccc2c(c1)COc1c3ccccc3nn1-2	none (no result: HSP90 inh, LGR2 inh)
COc1ccc(N(C)S(=O)(=O)c2c(C)noc2C)c(OC)c1	none
Cc1cc(C)n(CC(O)Cn2c3ccc(Cl)cc3c3cc(Cl)ccc32)c(=O)n1 (stereo not drawn)	SENP7 inh 95 | SENP8 confirm inactive | SENP6 conf inactive | SENP7 conf inactive | Casp3 SENP sel inactive | Luc interf inactive
C[C@@H]1CN([C@@H](C)CO)C(=O)c2cc(NC(=O)c3ccncc3)ccc2O[C@H]1CN(C)Cc1ccc(C(F)(F)F)cc1	none (no result: HSP90 inh, SENP8 block-1, SENP8 block-2, SENP6 block, SENP7 inh)
O=C(CCN1CCCCC1)N[C@@H]1CC[C@H](CCn2cc(-c3ccc(F)cc3)nn2)O[C@@H]1CO	none (no result: HSP90 inh, SENP8 block-1, SENP8 block-2, SENP6 block, SENP7 inh)
O=C1c2ccccc2C(=O)c2cc(S(=O)(=O)Nc3ccccc3)ccc21	none
C[C@H](CO)N1C[C@H](C)[C@@H](CN(C)C(=O)c2ccccn2)Oc2ncc(C#Cc3ccccn3)cc2C1=O	none (no result: HSP90 inh, SENP8 block-1, SENP8 block-2, SENP6 block, SENP7 inh)
COc1ccc(NC(=O)Nc2ccccc2C(N)=O)cc1	SENP8 block-1 91, SENP6 block 96, SENP7 inh 96 | SENP8 confirm inactive | SENP6 conf 95 | SENP7 conf 102 | Casp3 SENP sel 98 | Luc interf 89
CCC(=O)Nc1ccc(OCc2nc3ccccc3s2)cc1	SENP8 block-1 76, SENP7 inh 75 (no result: LGR2 inh) | SENP8 confirm inactive | SENP6 conf 80 | SENP7 conf 96 | Casp3 SENP sel 75 | Luc interf inactive
COc1cccc2sc(Nc3nnc(-c4cccs4)o3)nc12	SENP8 block-1 84, SENP6 block 92, SENP7 inh 73 (no result: LGR2 inh) | SENP8 confirm 84 | SENP6 conf 84 | SENP7 conf 97 | Casp3 SENP sel 83 | Luc interf 55
O=C(Nc1ccc(F)cc1)c1cc2ccccc2o1	SENP8 block-1 76, SENP6 block 86, SENP7 inh 86 | SENP8 confirm 80 | SENP6 conf 82 | SENP7 conf 97 | Casp3 SENP sel 86 | Luc interf 64
Cn1c(=O)c2c(nc(NCC3CCCO3)n2C)n(C)c1=O (stereo not drawn)	SENP7 inh 51 (no result: LGR2 inh) | SENP8 confirm inactive | SENP6 conf inactive | SENP7 conf inactive | Casp3 SENP sel inactive | Luc interf inactive
Nc1ccc(/C=C/c2ccc3ncccc3c2)cc1	SENP8 block-1 52.5, SENP6 block 59.5, SENP7 inh 73.8 | SENP8 confirm inactive | SENP6 conf 57.3 | SENP7 conf 79.5 | Casp3 SENP sel inactive | Luc interf inactive
CCNc1nc(-c2ccc(Cl)cc2)cs1	SENP8 block-1 72, SENP6 block 85, SENP7 inh 62 (no result: LGR2 inh) | SENP8 confirm inactive | SENP6 conf 71 | SENP7 conf 94 | Casp3 SENP sel 60 | Luc interf 69
CCCCCCN1C=C/C(=C\C=C(C#N)C#N)c2ccccc21	none
COc1ncccc1-c1nnn(-c2ccc(C)cc2)n1	SENP8 block-1 69.9, SENP6 block 78.5, SENP7 inh 80.0 | SENP8 confirm 78.4 | SENP6 conf 81.2 | SENP7 conf 96.3 | Casp3 SENP sel 82.3 | Luc interf 79.1
N#C/C(=C(/O)COc1ccccc1)c1nc2ccccc2s1	none
Cc1ccc([N+](=O)[O-])cc1/C=N/Nc1nnnn1-c1ccccc1	none
